Experimental data taken from the supplement of paper PMC10849652.
The full data set covers some 7,900 targets. This sample favours those with a hit. About 0.6% of all pairs of compound and target were hits.

How the values were obtained:
Assay in all cases: log2 fold change, soluble protein after heating vs DMSO (PISA); higher = thermal stabilisation; K562 cells, 10 uM, 30 min; active = over 0.2 and 3.5 SD of the protein, either way, in both replicates (recomputed)
[1] = compound: CC1=C2C(=CC=C1)N=C(N(C2=O)C3=CC=CC=C3C)CN4C=NC5=C(N=CN=C54)N
Method in brief: (§1)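 Aliquots of K562 cells (2×10^6 cells/mL) treated with 10 μM compound for 30 min were heated for 3 min over 48°C-58°C. After pooling and extraction in PBS with 0.5% NP-40 at 4°C, soluble protein from a 21,000xg, 90 min spin was quantified by TMTpro 16plex LC-MS/MS with channel sums equalised. Thermal stability is expressed against control samples, from duplicates, as a log2 fold change.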

[2] = compound: Cc1sc2c(c1C)C(c1ccc(Cl)cc1)=N[C@@H](CC(=O)OC(C)(C)C)c1nnc(C)n1-2
Method in brief: as §1

[3] = compound: C1=CC=C(C=C1)[C@H](COC2=CC3=C(C=C2)NC(=O)N3)NC(=O)C4=CC=CN(C4=O)CC5=CC(=C(C=C5)F)F
Method in brief: as §1

[4] = compound: CC1=C(SC2=C1C(=N[C@H](C3=NN=C(N32)C)CC(=O)N)C4=CC=C(C=C4)Cl)C
Method in brief: as §1

[5] = compound: c1ccc([C@@H]2C[C@H]2NC2CCNCC2)cc1
Method in brief: as §1

Measured: log2 fold change

TC2N (UniProt Q8N9U0)
UniProt Q8N9U0, sequence (Q8N9U0 whole entry, looked up): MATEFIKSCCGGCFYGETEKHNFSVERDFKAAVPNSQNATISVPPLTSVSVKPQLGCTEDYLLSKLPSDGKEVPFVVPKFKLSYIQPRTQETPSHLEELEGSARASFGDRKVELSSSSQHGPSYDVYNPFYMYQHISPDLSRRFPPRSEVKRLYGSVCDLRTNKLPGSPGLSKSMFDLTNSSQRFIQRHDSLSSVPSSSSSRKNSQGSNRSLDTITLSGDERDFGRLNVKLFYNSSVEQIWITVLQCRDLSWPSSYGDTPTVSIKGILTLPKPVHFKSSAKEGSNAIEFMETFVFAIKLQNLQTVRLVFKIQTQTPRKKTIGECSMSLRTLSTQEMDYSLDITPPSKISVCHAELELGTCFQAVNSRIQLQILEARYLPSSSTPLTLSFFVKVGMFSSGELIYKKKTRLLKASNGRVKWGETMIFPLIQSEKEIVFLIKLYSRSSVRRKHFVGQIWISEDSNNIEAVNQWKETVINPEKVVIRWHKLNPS
inactive: [1] 0.053 | [2] 0.08

TIMM29 (UniProt Q9BSF4)
UniProt Q9BSF4, sequence (Q9BSF4 whole entry, looked up): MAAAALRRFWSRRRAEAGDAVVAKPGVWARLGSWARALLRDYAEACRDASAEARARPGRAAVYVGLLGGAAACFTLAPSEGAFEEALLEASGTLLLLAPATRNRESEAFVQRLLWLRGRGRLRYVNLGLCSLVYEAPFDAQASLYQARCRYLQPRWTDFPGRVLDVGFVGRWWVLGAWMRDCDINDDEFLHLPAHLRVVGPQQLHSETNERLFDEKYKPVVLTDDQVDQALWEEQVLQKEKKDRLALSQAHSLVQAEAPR
inactive: [3] -0.034 | [4] 0.114 | [1] -0.026 | [2] -0.006 | [5] 0.031

TCOF1 isoform 4 (UniProt Q13428)
UniProt Q13428, sequence (Q13428 whole entry, looked up): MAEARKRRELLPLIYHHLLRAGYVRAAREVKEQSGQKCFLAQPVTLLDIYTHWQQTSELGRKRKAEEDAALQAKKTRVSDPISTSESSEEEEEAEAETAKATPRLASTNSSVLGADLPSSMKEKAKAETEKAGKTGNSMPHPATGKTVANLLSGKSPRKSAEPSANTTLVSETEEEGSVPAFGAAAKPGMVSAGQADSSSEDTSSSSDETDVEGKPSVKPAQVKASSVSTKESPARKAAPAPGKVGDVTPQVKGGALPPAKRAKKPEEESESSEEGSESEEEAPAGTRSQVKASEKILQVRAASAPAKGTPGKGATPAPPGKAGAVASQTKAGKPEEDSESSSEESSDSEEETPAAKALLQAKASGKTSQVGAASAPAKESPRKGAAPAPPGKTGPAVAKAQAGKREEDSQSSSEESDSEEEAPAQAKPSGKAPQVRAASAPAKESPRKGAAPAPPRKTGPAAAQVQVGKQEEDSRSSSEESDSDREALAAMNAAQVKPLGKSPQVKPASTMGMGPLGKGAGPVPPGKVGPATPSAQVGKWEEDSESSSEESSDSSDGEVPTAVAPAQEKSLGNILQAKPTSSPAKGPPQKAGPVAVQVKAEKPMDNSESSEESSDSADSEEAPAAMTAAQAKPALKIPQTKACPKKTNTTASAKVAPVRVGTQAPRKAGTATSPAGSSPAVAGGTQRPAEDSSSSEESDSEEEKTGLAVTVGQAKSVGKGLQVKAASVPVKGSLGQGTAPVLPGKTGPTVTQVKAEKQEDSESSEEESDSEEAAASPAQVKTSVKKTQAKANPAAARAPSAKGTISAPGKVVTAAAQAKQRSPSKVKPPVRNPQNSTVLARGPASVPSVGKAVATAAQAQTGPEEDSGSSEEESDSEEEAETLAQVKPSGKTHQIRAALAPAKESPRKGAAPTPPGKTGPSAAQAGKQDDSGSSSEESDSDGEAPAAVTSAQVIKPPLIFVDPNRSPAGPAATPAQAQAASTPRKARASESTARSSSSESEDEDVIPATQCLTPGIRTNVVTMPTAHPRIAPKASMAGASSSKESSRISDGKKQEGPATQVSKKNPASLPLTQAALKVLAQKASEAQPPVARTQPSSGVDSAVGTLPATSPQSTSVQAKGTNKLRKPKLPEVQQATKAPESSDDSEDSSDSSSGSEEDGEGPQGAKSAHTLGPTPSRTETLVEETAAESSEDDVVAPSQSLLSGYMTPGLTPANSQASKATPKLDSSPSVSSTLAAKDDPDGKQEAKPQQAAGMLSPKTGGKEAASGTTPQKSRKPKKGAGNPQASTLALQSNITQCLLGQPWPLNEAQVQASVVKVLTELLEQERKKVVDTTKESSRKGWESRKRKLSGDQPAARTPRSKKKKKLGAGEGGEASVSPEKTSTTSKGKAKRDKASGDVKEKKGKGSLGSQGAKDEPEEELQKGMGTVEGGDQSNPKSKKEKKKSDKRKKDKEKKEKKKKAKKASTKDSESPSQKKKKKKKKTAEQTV
inactive: [3] 0.016 | [4] 0.006 | [1] 0.018 | [2] 0.033 | [5] 0.042

SMARCB1 (UniProt Q12824)
UniProt Q12824, sequence (Q12824 whole entry, looked up): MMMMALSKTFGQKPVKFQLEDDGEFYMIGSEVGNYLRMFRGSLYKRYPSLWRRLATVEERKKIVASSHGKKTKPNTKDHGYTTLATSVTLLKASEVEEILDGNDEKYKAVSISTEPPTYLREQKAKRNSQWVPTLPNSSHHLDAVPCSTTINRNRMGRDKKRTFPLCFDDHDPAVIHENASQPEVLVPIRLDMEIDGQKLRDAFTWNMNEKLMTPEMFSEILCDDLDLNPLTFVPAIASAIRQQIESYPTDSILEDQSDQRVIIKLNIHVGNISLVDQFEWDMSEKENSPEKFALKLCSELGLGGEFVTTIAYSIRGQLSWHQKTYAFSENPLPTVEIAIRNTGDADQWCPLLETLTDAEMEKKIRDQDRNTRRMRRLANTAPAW
inactive: [4] 0.057 | [1] -0.041 | [2] 0.015 | [5] 0.18

TAF6L (UniProt Q9Y6J9)
UniProt Q9Y6J9, sequence (Q9Y6J9 whole entry, looked up): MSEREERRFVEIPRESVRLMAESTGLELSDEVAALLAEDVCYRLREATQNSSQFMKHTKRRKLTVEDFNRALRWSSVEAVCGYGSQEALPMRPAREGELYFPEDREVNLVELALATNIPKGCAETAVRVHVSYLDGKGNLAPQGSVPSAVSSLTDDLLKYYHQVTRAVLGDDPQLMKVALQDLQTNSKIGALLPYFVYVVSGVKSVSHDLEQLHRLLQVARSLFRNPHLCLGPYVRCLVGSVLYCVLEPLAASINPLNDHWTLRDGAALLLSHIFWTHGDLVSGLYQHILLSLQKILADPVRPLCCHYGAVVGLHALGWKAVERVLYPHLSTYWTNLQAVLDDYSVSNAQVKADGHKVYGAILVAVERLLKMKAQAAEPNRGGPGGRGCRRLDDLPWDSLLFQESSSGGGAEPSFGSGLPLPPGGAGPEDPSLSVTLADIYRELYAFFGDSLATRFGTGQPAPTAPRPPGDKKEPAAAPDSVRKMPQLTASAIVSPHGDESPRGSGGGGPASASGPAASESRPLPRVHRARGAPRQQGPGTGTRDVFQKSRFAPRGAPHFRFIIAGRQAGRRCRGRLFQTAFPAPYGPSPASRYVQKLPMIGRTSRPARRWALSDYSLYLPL
inactive: [4] -0.209 | [2] 0.048 | [5] 0.073

SNX12 isoform 1 (UniProt Q9UMY4)
UniProt Q9UMY4, sequence (Q9UMY4 whole entry, looked up): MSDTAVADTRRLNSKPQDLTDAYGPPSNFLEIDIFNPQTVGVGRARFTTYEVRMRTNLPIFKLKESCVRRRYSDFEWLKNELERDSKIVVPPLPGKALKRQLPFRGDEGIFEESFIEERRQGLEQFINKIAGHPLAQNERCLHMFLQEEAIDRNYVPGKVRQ
inactive: [3] 0.016 | [4] -0.009 | [1] 0.095 | [2] 0.026 | [5] 0.02

SSBP4 (UniProt Q9BWG4)
UniProt Q9BWG4, sequence (Q9BWG4 whole entry, looked up): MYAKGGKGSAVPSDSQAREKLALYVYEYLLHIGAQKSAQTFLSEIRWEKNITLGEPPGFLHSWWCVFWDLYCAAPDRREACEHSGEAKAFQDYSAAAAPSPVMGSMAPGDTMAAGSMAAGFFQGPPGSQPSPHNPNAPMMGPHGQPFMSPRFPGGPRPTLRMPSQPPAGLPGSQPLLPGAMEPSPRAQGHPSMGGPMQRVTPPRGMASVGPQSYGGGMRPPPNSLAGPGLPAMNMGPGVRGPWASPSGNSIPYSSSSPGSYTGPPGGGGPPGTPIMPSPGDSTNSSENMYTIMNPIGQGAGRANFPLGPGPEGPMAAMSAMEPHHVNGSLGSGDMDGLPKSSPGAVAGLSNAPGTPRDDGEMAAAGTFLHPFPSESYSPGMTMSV
inactive: [3] 0.086 | [2] 0.037

SRFBP1 (UniProt Q8NEF9)
UniProt Q8NEF9, sequence (Q8NEF9 whole entry, looked up): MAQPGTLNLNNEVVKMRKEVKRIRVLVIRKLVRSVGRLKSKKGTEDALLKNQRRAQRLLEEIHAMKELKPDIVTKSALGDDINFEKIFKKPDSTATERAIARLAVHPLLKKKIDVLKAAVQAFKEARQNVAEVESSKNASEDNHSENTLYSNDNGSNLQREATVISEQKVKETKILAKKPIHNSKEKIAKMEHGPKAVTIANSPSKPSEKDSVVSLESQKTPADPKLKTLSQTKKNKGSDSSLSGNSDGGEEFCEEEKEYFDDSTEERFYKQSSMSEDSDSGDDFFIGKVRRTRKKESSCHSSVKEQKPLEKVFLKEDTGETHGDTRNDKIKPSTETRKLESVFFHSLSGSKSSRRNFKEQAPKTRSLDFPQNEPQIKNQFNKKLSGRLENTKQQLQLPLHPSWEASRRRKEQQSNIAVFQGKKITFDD
inactive: [3] 0.011 | [4] -0.14 | [2] 0.048 | [5] -0.013

TCOF1 isoform 3 (UniProt Q13428)
inactive: [2] -0.093

TDP1 (UniProt Q9NUW8)
UniProt Q9NUW8, sequence (Q9NUW8 whole entry, looked up): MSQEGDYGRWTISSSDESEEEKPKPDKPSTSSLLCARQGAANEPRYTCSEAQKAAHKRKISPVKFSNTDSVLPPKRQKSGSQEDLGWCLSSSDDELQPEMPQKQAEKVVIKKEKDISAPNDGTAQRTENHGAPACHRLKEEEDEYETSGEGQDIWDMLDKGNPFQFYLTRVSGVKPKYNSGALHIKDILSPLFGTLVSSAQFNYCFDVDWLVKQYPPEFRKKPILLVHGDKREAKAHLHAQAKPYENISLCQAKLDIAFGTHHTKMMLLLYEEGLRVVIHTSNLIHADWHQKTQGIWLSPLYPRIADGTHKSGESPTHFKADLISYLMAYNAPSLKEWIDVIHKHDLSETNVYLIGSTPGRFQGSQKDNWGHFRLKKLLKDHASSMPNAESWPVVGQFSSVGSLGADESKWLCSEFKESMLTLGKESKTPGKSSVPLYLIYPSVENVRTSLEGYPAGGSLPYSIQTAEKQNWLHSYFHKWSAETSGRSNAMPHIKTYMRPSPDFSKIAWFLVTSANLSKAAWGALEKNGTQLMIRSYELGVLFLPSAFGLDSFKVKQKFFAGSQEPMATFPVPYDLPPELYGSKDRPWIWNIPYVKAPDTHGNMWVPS
inactive: [4] 0.068 | [5] 0.054
